Data: PubChem BioAssay
Calls of active or inactive are those of the source. Unless noted, how the calls were made is not given here.

What was measured:
[1] = anti-His antibody binders, primary screen, artefact control for SMM control protein annotation, biochemical, small-molecule microarray, 635 nm fluorescence (AID 1128); details: anti-His Alexa647 antibody binding, higher = more signal;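 further: score merges feature fluorescence with signal-to-noise for each printed compound spot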
[2] = tested on: Human papillomavirus type 1a E7 protein (residues 1-88); test: HPV1a E7 small-molecule binders, primary screen, biochemical, small-molecule microarray, residues 1-88, 635 nm (AID 1129); details: small-molecule microarray binding, fluorescence 635 nm; higher = more signal
[3] = molecular target: Focal adhesion kinase 1 (Homo sapiens) (UniProt Q05397); test: small-molecule microarray binders of FAK, primary screen, biochemical, 635/667 nm fluorescence, BSA, DTT (AID 1130); details: PTK2 binding, 635 nm fluorescence, higher = more signal;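 further: composite of spot emission at 667 nm and signal to noise over triplicate slides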
Chain of Focal adhesion kinase 1 (Homo sapiens) (Q05397 whole entry, looked up): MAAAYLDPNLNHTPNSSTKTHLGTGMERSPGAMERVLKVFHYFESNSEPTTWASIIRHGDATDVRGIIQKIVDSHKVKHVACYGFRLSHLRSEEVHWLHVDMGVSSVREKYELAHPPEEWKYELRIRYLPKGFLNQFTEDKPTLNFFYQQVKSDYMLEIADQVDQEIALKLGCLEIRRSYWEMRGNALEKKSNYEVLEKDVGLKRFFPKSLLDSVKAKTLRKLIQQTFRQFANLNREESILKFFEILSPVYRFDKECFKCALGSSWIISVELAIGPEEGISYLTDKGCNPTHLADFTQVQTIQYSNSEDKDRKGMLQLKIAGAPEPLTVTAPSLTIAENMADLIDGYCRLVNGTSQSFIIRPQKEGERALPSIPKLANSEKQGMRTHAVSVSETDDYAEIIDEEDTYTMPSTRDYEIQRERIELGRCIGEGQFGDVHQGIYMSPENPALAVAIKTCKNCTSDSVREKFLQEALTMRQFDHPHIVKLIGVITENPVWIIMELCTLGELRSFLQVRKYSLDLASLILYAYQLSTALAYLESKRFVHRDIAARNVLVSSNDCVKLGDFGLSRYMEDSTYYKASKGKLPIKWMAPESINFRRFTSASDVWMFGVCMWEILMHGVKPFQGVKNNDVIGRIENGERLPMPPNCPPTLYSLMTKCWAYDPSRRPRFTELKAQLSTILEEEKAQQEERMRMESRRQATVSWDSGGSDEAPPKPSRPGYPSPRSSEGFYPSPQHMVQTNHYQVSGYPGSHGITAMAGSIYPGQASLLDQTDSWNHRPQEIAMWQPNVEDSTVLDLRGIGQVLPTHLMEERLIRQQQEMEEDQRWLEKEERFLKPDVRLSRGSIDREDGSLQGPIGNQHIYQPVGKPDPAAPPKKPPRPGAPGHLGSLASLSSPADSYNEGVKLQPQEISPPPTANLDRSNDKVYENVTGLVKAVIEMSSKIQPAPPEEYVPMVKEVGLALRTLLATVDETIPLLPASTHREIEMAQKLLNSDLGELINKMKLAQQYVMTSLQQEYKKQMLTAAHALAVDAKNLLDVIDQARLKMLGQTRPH

[4] = tested on: Fibrinogen (Alexa647-labelled); test: fibrinogen binders on compound microarrays, profiling panel, artefact control for SMM control-protein annotation, biochemical, small-molecule microarray, 635/667 nm fluorescence (AID 1131); details: fibrinogen-A647 binding fluorescence, higher = more signal;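 further: z-score merges 667 nm fluorescence with per-spot signal-to-noise over triplicate slides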
[5] = molecular target: Follistatin (Homo sapiens) (UniProt P19883); test: follistatin binders on small-molecule microarrays, primary screen, biochemical, small-molecule microarray, 635/667 nm fluorescence (AID 1132); details: FST binding, 635 nm fluorescence, higher = more signal
Chain of Follistatin (Homo sapiens) (P19883 whole entry, looked up): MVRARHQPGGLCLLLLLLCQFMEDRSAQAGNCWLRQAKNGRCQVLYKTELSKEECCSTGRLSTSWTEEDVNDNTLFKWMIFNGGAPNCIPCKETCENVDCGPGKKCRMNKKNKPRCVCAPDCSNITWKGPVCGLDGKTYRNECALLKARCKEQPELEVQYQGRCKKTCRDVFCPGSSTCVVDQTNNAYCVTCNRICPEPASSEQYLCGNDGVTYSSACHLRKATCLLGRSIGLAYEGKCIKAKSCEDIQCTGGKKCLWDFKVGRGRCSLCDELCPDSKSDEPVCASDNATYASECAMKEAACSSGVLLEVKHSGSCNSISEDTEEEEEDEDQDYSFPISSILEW

[6] = molecular target: Fibroblast growth factor 2 (Homo sapiens) (UniProt P09038); test: FGF2 binders on small-molecule microarrays, primary screen, biochemical, small-molecule microarray, 635/667 nm fluorescence (AID 1133); details: small-molecule microarray binding, FGF2, fluorescence 635/667; higher = more signal
Chain of Fibroblast growth factor 2 (Homo sapiens) (P09038 whole entry, looked up): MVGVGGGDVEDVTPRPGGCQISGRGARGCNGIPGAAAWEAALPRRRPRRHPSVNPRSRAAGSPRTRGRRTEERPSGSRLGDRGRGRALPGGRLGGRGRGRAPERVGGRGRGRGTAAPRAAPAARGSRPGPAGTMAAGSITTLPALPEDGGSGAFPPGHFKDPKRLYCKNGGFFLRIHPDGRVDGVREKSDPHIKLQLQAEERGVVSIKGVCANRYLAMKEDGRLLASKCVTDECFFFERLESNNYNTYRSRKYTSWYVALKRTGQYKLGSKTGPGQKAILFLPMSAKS

[7] = mitochondrial membrane potential change in A549 cells, profiling panel, cell-based, JC-1 fluorescence, basal, 24 h, 100 nL (AID 1138); details: higher = more signal;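 further: A549 lung adenocarcinoma cells under basal conditions with no added stimulus; test concentration not given here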
Lefty1 = Lefty1 binders on small-molecule microarrays, primary screen, biochemical, small-molecule microarray, 635/667 nm fluorescence (AID 1139); details: small-molecule microarray binding, fluorescence 635/667; higher = more signal
[8] = tested on: wheat germ agglutinin (Triticum aestivum), Alexa647-labelled; test: wheat germ agglutinin binders on compound microarrays, profiling panel, artefact control for SMM control-protein annotation, biochemical, small-molecule microarray, 635/667 nm fluorescence (AID 1140); details: WGA-A647 binding, 635 nm fluorescence, higher = more signal;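 further: score merges 667 nm feature emission with signal to noise over triplicate slides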
[9] = molecular target: Luciferin 4-monooxygenase (Photinus pyralis) (UniProt P08659); test: firefly luciferase enzyme inhibitors, primary screen, biochemical, luminescence, purified enzyme, 2006 set (AID 1141); details: SteadyGlo luminescence, 30 min, higher = more signal, called active from +8 up or from −8 down;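 further: cell-free assay with purified firefly luciferase at 100 ng per well in PBS; test concentration not given here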
Chain of Luciferin 4-monooxygenase (Photinus pyralis) (P08659 whole entry, looked up): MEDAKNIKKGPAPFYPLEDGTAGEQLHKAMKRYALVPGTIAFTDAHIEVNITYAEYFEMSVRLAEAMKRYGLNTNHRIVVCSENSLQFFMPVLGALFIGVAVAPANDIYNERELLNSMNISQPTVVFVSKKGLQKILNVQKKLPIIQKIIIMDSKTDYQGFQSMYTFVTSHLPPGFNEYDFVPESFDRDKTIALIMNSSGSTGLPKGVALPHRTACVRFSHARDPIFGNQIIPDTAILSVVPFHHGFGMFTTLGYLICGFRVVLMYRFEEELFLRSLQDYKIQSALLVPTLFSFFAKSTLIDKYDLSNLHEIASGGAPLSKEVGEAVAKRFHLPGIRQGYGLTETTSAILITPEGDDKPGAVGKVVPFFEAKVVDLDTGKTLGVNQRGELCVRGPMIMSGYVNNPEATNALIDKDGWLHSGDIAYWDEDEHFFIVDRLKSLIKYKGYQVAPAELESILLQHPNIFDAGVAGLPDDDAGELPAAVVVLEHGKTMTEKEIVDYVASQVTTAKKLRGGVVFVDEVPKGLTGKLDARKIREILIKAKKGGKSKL

[10] = tested on: Wnt5a (protein binding on small-molecule microarray); test: Wnt5a binders on small-molecule microarray, primary screen, biophysical, 635/667 nm fluorescence (AID 1142); details: 635 nm fluorescence, higher = more signal;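 further: fluorescence read at 667 nm with signal to noise per printed feature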
[11] = cell viability in Huh7 cells, primary screen, cytotoxicity control for HCV replication inhibitor project, CellTiter-Glo luminescence, basal, 48 h (AID 1143); details: Huh7 HCV replicon, higher = more signal, called active from +8 up or from −8 down;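 further: Huh7 hepatoma cells carrying a hepatitis C replication reporter with no stimulus; test concentration not given here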
[12] = P. aeruginosa biofilm formation inhibitors, primary screen, PAO1 strain, BacTiter-Glo luminescence, LB-PBS (AID 1144); details: 12 h, higher = more signal
[13] = CREB reporter modulators without forskolin, primary screen, cell-based, PC12, CRE-LacZ reporter, unstimulated (AID 1145); details: no forskolin, luminescence, 4.5 h, higher = more signal, called active from +8 up or from −8 down
[14] = CREB reporter modulators under forskolin, primary screen, cell-based, PC12, CRE-LacZ reporter, forskolin-stimulated (AID 1146); details: luminescence, 4.5 h, higher = more signal, called active from +8 up or from −8 down;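 further: PC12 cells with 6xCRE LacZ reporter stimulated by forskolin 10 µM; beta-galactosidase reporter signal reflecting CREB driven transcription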
[15] = molecular target: Streptavidin (Streptomyces avidinii) (UniProt P22629); test: streptavidin binders on small-molecule microarray, primary screen, artefact control for SMM compound annotation, biophysical, 635/667 nm fluorescence (AID 1147); details: streptavidin binding, higher = more signal;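 further: signal reflects streptavidin binding to arrayed compounds as a control protein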
Chain of Streptavidin (Streptomyces avidinii) (P22629 whole entry, looked up): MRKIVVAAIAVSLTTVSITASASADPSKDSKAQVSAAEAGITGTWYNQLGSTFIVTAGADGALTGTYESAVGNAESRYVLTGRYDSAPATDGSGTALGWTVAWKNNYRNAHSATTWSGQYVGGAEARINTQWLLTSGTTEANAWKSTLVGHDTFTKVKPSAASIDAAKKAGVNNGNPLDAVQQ

[16] = small-molecule binders of probe aInhba, primary screen, biochemical, small-molecule microarray, 635/667 nm fluorescence (AID 1148); details: higher = more signal;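 further: score merges 667nm spot fluorescence with signal-to-noise for antibody binding to printed compounds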
Torsin-1A (Homo sapiens) [17] = molecular target: Torsin-1A (Homo sapiens) (UniProt O14656); test: torsin A binders from cell lysate, primary screen, small-molecule microarray, wild-type, 635/667 nm (AID 1149); details: COS7 hTOR1A-WT lysate, 635 nm fluorescence, higher = more signal
Chain of Torsin-1A (Homo sapiens) (O14656 whole entry, looked up): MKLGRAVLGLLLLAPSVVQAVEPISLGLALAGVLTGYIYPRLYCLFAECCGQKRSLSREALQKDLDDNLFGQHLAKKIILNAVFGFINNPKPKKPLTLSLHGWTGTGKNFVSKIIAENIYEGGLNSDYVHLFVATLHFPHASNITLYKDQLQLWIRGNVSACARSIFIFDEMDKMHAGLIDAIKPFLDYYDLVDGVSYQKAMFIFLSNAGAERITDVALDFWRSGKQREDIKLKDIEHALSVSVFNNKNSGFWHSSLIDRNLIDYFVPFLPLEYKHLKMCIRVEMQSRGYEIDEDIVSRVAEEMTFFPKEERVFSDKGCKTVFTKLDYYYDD

Torsin-1A (Homo sapiens) [18] = molecular target: Torsin-1A (Homo sapiens) (UniProt O14656); test: small-molecule binders of mutant TOR1A in lysate, primary screen, cell lysate, small-molecule microarray, COS7 lysate, 635/667 nm fluorescence (AID 1150); details: COS7 hTOR1A mutant lysate, 635 nm fluorescence, higher = more signal;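 further: score pools 667 nm emission and signal to noise measuring lysate protein binding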
[19] = tested on: Sonic hedgehog protein (Shh); test: small-molecule binders of Shh protein, primary screen, biochemical, small-molecule microarray, 635/667 nm fluorescence (AID 1151); details: small-molecule microarray binding, 635 nm fluorescence; higher = more signal;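 further: Shh protein binding to compounds spotted on small-molecule microarray slides; score combines spot fluorescence intensity with signal-to-noise across triplicate slides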

Q: Which results are given for `C=C(CCCC)C(=O)CC[C@@H](OC(=O)c1ccccc1-c1ccccc1C(=O)O)c1ccccc1OCCO`?
A: composite z-score [1]: 0.397; composite z-score [2]: 0.421; composite z-score [3]: -0.104; composite z-score [4]: 0.017; composite z-score [5]: 1.02; composite z-score [6]: 0.906; z-score [7]: 0.916; composite z-score (Lefty1): 1.2; composite z-score [8]: -0.191; z-score [9]: -1.31 (inactive); composite z-score [10]: 0.0726; z-score [11]: -1.62 (inactive); z-score [12]: -0.131 (inactive); z-score [13]: 6.69 (inactive); z-score [14]: 2.06 (inactive); composite z-score [15]: -0.34; composite z-score [16]: -0.157; composite z-score (Torsin-1A (Homo sapiens) [17]): 1.21; composite z-score (Torsin-1A (Homo sapiens) [18]): 0.818; composite z-score [19]: 1.56

Q: What does the source list for `C=CC[C@]1(C(=O)NCC(O)CO)COC(c2ccc(OCCCO)cc2)=N1` (stereo not given in full)?
A: composite z-score [1]: -0.493; composite z-score [2]: 0.57; composite z-score [3]: -0.0726; composite z-score [4]: -1.36; composite z-score [5]: 0.821; composite z-score [6]: 1.01; z-score [7]: -0.565; composite z-score (Lefty1): -0.513; composite z-score [8]: -0.326; z-score [9]: 0.0208 (inactive); composite z-score [10]: 0.359; z-score [11]: 0.154 (inactive); z-score [12]: -0.055 (inactive); z-score [13]: 0.792 (inactive); z-score [14]: -0.282 (inactive); composite z-score [15]: -0.486; composite z-score [16]: 0.109; composite z-score (Torsin-1A (Homo sapiens) [17]): 0.185; composite z-score (Torsin-1A (Homo sapiens) [18]): 1.03; composite z-score [19]: -0.495

Q: For `C=CCNC(=O)[C@H]1[C@@H]2C(=O)O[C@@H](c3ccccc3)[C@@H](c3ccccc3)N2[C@@H](c2ccc(OCCO)cc2)[C@]12C(=O)Nc1ccc(C#CC3(O)CCCCCC3)cc12`, which composite z-score [1] is on record?
A: 1.26

Q: And the composite z-score [2]?
A: 1.18

Q: What about the composite z-score [3] of the same molecule?
A: 0.358

Q: And the composite z-score [4]?
A: 0.932

Q: And the composite z-score [5]?
A: 1.14

Q: What about the composite z-score [6] of the same molecule?
A: 1.13

Q: And the z-score [7]?
A: 0.38

Q: What about the composite z-score (Lefty1) of the same molecule?
A: 1.3

Q: And the composite z-score [8]?
A: 0.651

Q: And the z-score [9]?
A: -1.96 (inactive)

Q: What about the composite z-score [10] of the same molecule?
A: 0.564

Q: What about the z-score [11] of the same molecule?
A: -3.3 (inactive)

Q: And the z-score [12]?
A: 0.15 (inactive)

Q: And the z-score [13]?
A: -0.329 (inactive)

Q: What about the z-score [14] of the same molecule?
A: 0.566 (inactive)

Q: What about the composite z-score [15] of the same molecule?
A: 0.618

Q: What about the composite z-score [16] of the same molecule?
A: 0.108

Q: What about the composite z-score (Torsin-1A (Homo sapiens) [17]) of the same molecule?
A: 0.406

Q: What about the composite z-score (Torsin-1A (Homo sapiens) [18]) of the same molecule?
A: 0.564

Q: What about the composite z-score [19] of the same molecule?
A: 1.31

Q: Which composite z-score [1] does the source give for `Cc1ccc(S[C@]2(C(=O)NC(C)C)CC(=O)N(C3CCCCC3)[C@@H]2c2ccc(CO)cc2I)cc1` here?
A: 0.362

Q: And the composite z-score [2]?
A: 1.11

Q: And the composite z-score [3]?
A: 0.414

Q: What about the composite z-score [4] of the same molecule?
A: 0.703

Q: And the composite z-score [5]?
A: 1.21

Q: And the composite z-score [6]?
A: 0.396

Q: What about the z-score [7] of the same molecule?
A: 1.04

Q: And the composite z-score (Lefty1)?
A: 0.964

Q: And the composite z-score [8]?
A: 0.0189

Q: And the z-score [9]?
A: 0.571 (inactive)

Q: What about the composite z-score [10] of the same molecule?
A: 0.0335

Q: And the z-score [11]?
A: -3.94 (inactive)

Q: What about the z-score [12] of the same molecule?
A: -1.17 (inactive)

Q: And the z-score [13]?
A: -0.608 (inactive)

Q: What about the z-score [14] of the same molecule?
A: 0.74 (inactive)

Q: What about the composite z-score [15] of the same molecule?
A: 1.46

Q: And the composite z-score [16]?
A: -0.0589

Q: What about the composite z-score (Torsin-1A (Homo sapiens) [17]) of the same molecule?
A: 1.21

Q: What about the composite z-score (Torsin-1A (Homo sapiens) [18]) of the same molecule?
A: 2.76

Q: What about the composite z-score [19] of the same molecule?
A: 1.95

Q: Which composite z-score [1] does the source give for `COC(=O)[C@]1(CCC(=O)OC(C)(C)C)N=C(c2ccc(OCCCO)cc2)O[C@@H]1c1ccccc1N=[N+]=[N-]` here?
A: 0.477

Q: And the composite z-score [2]?
A: 0.993

Q: And the composite z-score [3]?
A: -0.212

Q: And the composite z-score [4]?
A: -0.306

Q: And the composite z-score [5]?
A: 1.29

Q: What about the composite z-score [6] of the same molecule?
A: 0.626

Q: And the z-score [7]?
A: 1.3

Q: And the composite z-score (Lefty1)?
A: -0.0341

Q: What about the composite z-score [8] of the same molecule?
A: 0.658

Q: What about the z-score [9] of the same molecule?
A: -6.42 (inactive)

Q: What about the composite z-score [10] of the same molecule?
A: 0.827

Q: And the z-score [11]?
A: -2.64 (inactive)

Q: And the z-score [12]?
A: -0.192 (inactive)

Q: And the z-score [13]?
A: 0.834 (inactive)

Q: And the z-score [14]?
A: 0.154 (inactive)

Q: And the composite z-score [15]?
A: -0.0444

Q: What about the composite z-score [16] of the same molecule?
A: -0.0658

Q: And the composite z-score (Torsin-1A (Homo sapiens) [17])?
A: 0.154

Q: And the composite z-score (Torsin-1A (Homo sapiens) [18])?
A: 0.0612

Q: What about the composite z-score [19] of the same molecule?
A: 0.886

Q: Which composite z-score [1] does the source give for `COCCCNC(=O)[C@@H]1c2ccccc2C(=O)N(Cc2ccc(OC(F)(F)F)cc2)[C@H]1c1ccc(CO)cc1` here?
A: 1.54

Q: What about the composite z-score [2] of the same molecule?
A: 1.11

Q: What about the composite z-score [3] of the same molecule?
A: 1.79

Q: What about the composite z-score [4] of the same molecule?
A: 0.654

Q: And the composite z-score [5]?
A: 1.14

Q: And the composite z-score [6]?
A: 0.722

Q: What about the z-score [7] of the same molecule?
A: 2.03

Q: And the composite z-score (Lefty1)?
A: 0.541

Q: What about the composite z-score [8] of the same molecule?
A: 0.316

Q: And the z-score [9]?
A: -0.0459 (inactive)

Q: And the composite z-score [10]?
A: 0.53

Q: What about the z-score [11] of the same molecule?
A: -0.429 (inactive)

Q: And the z-score [12]?
A: 0.0789 (inactive)

Q: And the z-score [13]?
A: 0.674 (inactive)

Q: And the z-score [14]?
A: 0.0988 (inactive)

Q: And the composite z-score [15]?
A: -0.0096

Q: And the composite z-score [16]?
A: -0.0221

Q: What about the composite z-score (Torsin-1A (Homo sapiens) [17]) of the same molecule?
A: 0.0966

Q: And the composite z-score (Torsin-1A (Homo sapiens) [18])?
A: 0.281

Q: What about the composite z-score [19] of the same molecule?
A: 1.09
